Test results taken from PubChem BioAssay (EPA / NIEHS).
Results filed as inconclusive are left out. Activity calls are given as the source filed them. The calls were made as follows, unless noted: active = hit-call score of the fitted dose curve at least 0.9, where 1 is the maximum; inconclusive = response in the unintended direction; inactive = score below 0.9.

Key:
[1] = TOX21_p53_BLA_p3_viability: Viability Assessment in the Tox21 HCT-116 p53 Agonism Beta-lactamase Assay, Phase 3 (AID 2283593);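 also: cells exposed to compound for 16 h before reading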
Summary of the method: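 HCT-116 cells (4000/well) rested 5 h at 37C, then got DMSO compounds by pin tool (217-fold dilution) for 16 h at 37C, 5% CO2. After the bla read, CellTiter-Glo was added and luminescence read at 30 min, room temperature.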

[2] = TOX21_p53_BLA_p4_viability: Viability Assessment in the Tox21 HCT-116 p53 Agonism Beta-lactamase Assay, Phase 4 (AID 2283597);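 also: hits lower the luminescence signal meaning cytotoxicity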
Summary of the method: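 Following a 16 h exposure at 37C, the treated HCT116 wells were first read for the FRET ratio. They were then lysed with CellTiter-Glo, and ATP luminescence was recorded after 30 min at room temperature.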

[3] = target: Cellular tumor antigen p53 (Homo sapiens) (UniProt P04637); assay: TOX21_p53_BLA_p4_ratio: Tox21 HCT-116 p53 Agonism Beta-lactamase Assay, Ratio, Phase 4 (AID 2283601)
Cellular tumor antigen p53 (Homo sapiens), sequence (P04637 whole entry, looked up): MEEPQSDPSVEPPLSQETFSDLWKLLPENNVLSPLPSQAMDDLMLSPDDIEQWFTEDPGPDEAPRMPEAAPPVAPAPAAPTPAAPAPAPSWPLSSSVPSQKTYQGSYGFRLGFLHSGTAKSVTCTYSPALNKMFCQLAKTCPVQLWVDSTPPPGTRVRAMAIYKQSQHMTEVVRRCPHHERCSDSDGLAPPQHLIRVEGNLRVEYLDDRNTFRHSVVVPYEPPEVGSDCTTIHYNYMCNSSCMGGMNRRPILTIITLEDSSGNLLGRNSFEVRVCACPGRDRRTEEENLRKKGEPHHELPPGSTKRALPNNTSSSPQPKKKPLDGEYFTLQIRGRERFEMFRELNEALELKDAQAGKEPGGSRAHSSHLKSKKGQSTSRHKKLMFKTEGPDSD
Summary of the method: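 HCT116 cells carrying an inducible beta-lactamase reporter were plated at 4000 cells/well, rested 5 h, then exposed to compounds in DMSO (217-fold dilution) for 16 h at 37C. CCF4-AM substrate was loaded 2 h at room temperature; 460/530 nm emission ratio scored gain-of-signal versus DMSO.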

[4] = target: Cellular tumor antigen p53 (Homo sapiens) (UniProt P04637); assay: TOX21_p53_BLA_p5_ratio: Tox21 HCT-116 p53 Agonism Beta-lactamase Assay, Ratio, Phase 5 (AID 2283599)
Summary of the method: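 HCT-116 cells carrying a p53-inducible beta-lactamase reporter were seeded at 4000 cells/well and dosed after 5 h with compound in DMSO (217-fold dilution). After 16 h at 37C, CCF4-AM substrate was added for 2 h, and the 460/530 nm emission ratio was scored as gain-of-signal versus DMSO.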

[5] = TOX21_p53_BLA_p5_viability: Viability Assessment in the Tox21 HCT-116 p53 Agonism Beta-lactamase Assay, Phase 5 (AID 2283600)
Summary of the method: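 After the 460/530 nm beta-lactamase measurement, the wells received an ATP-detection luciferase reagent; signal was read 30 min later at RT. Compound treatment lasted 16 h on cells pre-incubated 5 h post-seeding.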

[6] = target: Thyroid hormone receptor alpha (Rattus norvegicus) + Thyroid hormone receptor beta (Rattus norvegicus) (UniProt P18113+P63059); assay: TOX21_TR_LUC_GH3_Antagonist_Followup: Tox21 GH3 Thyroid Hormone Receptor Antagonism Luciferase Follow-Up Assay (AID 2283942)
Summary of the method: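 Rat pituitary GH3 cells with a TRα/TRβ-driven luciferase reporter, 5 h attachment, then 15 concentrations (92 uM to 5nM final) plus 1.0 nM T3 agonist, 24 h at 37C/5% CO2. ONE-Glo luminescence; signal change fitted against DMSO baseline.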

THRA (gene 7067) = THRA (gene 7067) (UniProt P10827); assay: TOX21_TRA_COA_Antagonist_Followup_ratio: Tox21 Thyroid Hormone Receptor alpha Antagonism through Coactivator Recruitment Follow-Up Assay, Ratio (AID 2283953)
THRA (gene 7067), sequence (P10827 whole entry, looked up, the tested form may be a part): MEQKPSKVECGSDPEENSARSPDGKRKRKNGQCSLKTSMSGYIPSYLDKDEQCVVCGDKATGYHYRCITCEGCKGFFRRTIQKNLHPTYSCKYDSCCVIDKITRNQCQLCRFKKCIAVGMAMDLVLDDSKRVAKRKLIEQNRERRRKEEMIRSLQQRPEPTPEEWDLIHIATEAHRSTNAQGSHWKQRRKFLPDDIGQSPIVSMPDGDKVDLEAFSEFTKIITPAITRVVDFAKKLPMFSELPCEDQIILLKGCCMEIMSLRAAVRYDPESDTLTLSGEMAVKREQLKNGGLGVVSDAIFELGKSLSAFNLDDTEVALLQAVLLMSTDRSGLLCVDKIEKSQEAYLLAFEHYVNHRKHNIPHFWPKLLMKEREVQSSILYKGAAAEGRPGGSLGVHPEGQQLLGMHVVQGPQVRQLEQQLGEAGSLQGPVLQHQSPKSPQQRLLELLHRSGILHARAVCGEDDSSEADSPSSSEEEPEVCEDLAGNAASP
Summary of the method: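 This follow-up to the GH3 luciferase screen checks specificity in a cell-free format. It measures SRC-2 coactivator peptide binding to TRα LBD by TR-FRET and scores loss of ratio signal relative to DMSO.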

THRB (gene 7068) [7] = target: THRB (gene 7068) (UniProt P10828); assay: TOX21_TRB_BLA_Antagonist_Followup_ratio: Tox21 Thyroid Hormone Receptor beta Antagonism Beta-lactamase (BLA) Follow-Up Assay, Ratio (AID 2283958)
THRB (gene 7068), sequence (P10828 whole entry, looked up, the tested form may be a part): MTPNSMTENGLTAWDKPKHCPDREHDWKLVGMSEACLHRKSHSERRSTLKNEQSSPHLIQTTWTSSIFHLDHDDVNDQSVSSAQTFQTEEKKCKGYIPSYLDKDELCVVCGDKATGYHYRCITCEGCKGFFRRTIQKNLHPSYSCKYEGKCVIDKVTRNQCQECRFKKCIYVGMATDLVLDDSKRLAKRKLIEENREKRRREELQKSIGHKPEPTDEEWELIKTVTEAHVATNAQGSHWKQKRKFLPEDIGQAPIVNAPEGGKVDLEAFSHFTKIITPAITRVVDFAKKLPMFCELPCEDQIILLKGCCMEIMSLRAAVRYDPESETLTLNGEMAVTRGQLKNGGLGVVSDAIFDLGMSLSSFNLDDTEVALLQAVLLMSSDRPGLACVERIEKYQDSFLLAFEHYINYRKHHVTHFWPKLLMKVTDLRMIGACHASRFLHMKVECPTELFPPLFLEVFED
Summary of the method: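 In this antagonist-mode follow-up, a stably integrated GAL4-TRβ LBD fusion drives a UAS-beta-lactamase reporter in HEK293T cells. Loss of ratio signal relative to DMSO after 18 h treatment indicates activity; parallel CellTiter-Glo flags cytotoxicity.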

[8] = TOX21_TRB_BLA_Antagonist_Followup_viability: Viability Assessment in the Tox21 Thyroid Hormone Receptor beta Antagonism Beta-lactamase (BLA) Follow-Up Assay (AID 2283961)
Summary of the method: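 ATP-based CellTiter-Glo luminescence (30 min, room temperature) run in the same wells as the TRβ-bla readout. Cells: GeneBLAzer HEK293T expressing GAL4-TRβ LBD, exposed 18 h at 37C to compounds at 11 concentrations in triplicate, stripped-serum medium.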

THRB (gene 7068) [9] = target: THRB (gene 7068) (UniProt P10828); assay: TOX21_TRB_COA_Antagonist_Followup_ratio: Tox21 Thyroid Hormone Receptor beta Antagonism through Coactivator Recruitment Follow-Up Assay, Ratio (AID 2283967)
Summary of the method: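 Cell-free TR-FRET coactivator recruitment with GST-tagged TRβ LBD (5.0 nM) and fluorescein-labeled SRC-2 peptide (200 nM) detected by terbium anti-GST antibody (2 nM). The 520:495 nm emission ratio was normalized to DMSO (0%) and T3 (100%).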

[10] = TOX21_TR_RXR_BLA_Antagonist_Followup_viability: Viability Assessment in the Tox21 Thyroid Hormone Receptor beta Retinoid X Receptor alpha (RXRa) Antagonism Beta-lactamase (BLA) Follow-Up Assay (AID 2283979)
Summary of the method: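 RXRa-UAS-bla HEK293T cells seeded 2,500/well in phenol red-free DMEM with 2% charcoal-stripped FBS, attached 5 h, then exposed to compounds at 11 concentrations in triplicate for 16 h at 37C/5% CO2. Viability read by CellTiter-Glo ATP luminescence; bidirectional fit versus DMSO.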

[11] = CCTE_Harrill_HTTr_Viability_MCF7: CCTE's 6-hour Cell Viability Assessment for the High-Throughput Transcriptomics (HTTr) Platform, in MCF-7 cells cultured in DMEM + 10% fetal bovine serum, Harrill Lab (AID 2284010; active = hit-call score of the fitted dose curve at least 0.9, where 1 is the maximum; inactive = score below 0.9)
Summary of the method: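 Viability measured through PI dye exclusion by high-content imaging at 6 h post-dosing.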

[12] = CCTE_Harrill_HTTr_Apoptosis_MCF7: CCTE's 6-hour Apoptosis Assessment for the High-Throughput Transcriptomics (HTTr) Platform, in MCF-7 cells cultured in DMEM + 10% fetal bovine serum, Harrill Lab (AID 2284011; active = hit-call score of the fitted dose curve at least 0.9, where 1 is the maximum; inactive = score below 0.9)
Summary of the method: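 High-content imaging of CellEvent Caspase 3/7 Green signal follows a six-hour exposure, with eight concentrations per chemical. MCF-7 cells grown in DMEM plus 10% fetal bovine serum; activity fitted in both directions against DMSO.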

[13] = CCTE_Harrill_HTTr_CellCount_MCF7: CCTE's Cell Proliferation Assessment for the High-Throughput Transcriptomics (HTTr) Platform, Harrill Lab (AID 2284012);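 also: count of Hoechst-stained nuclei per well by high-content imaging in MCF-7 cells; cells exposed to compound for six hours; intended direction is loss of nuclei count meaning fewer cells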
Summary of the method: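 Nuclei counting (Hoechst, high content imaging) in MCF-7 after a 6 h treatment at eight concentrations. Activity fitted bidirectionally, DMSO as negative control.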

[14] = target: Cellular tumor antigen p53 (Homo sapiens) (UniProt P04637); assay: TOX21_p53_BLA_p3_ratio: Tox21 HCT-116 p53 Agonism Beta-lactamase Assay, Ratio, Phase 3 (AID 2283596)
Summary of the method: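 HCT116 p53-bla cells (4000/well) given compound in DMSO (217-fold dilution) after 5 h, incubated 16 h at 37C. CCF4-AM substrate 2 h at room temperature; 460/530 nm emission ratio, gain fitted against DMSO.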

Measured: AC50

CCc1ccc(Br)cc1
inactive: [1] | [2] | [3]

COc1ccc(C)cc1[N+](=O)[O-]
inactive: [1] | [4] | [5]

CCCCNc1c(C(=O)OCC)c(C)nc2c1cnn2CC
inactive: [1] | [2] | [5]

CC(=O)OCC1=C(C(=O)O)N2C(=O)[C@@H](NC(=O)Cc3ccccc3)[C@H]2SC1
inactive: [1] | [2]

CCCCOc1ccc(OCCCN2CCOCC2)cc1
inactive: [1] | [2] | [5] | [3]

CS(=O)(=O)O
inactive: [1] | [2] | [4]

BrC(Br)C(Br)Br
inactive: [1] | [4] | [5]

CCCCCCOC(=O)c1cccnc1
inactive: [1] | [4] | [5] | [3]

CCOC(=O)Nc1ccc2c(c1)N(C(=O)CCN1CCOCC1)c1ccccc1S2
inactive: [1] | [4] | [5]

C=CCCCCCC
inactive: [1] | [4] | [5]

CCNC(=O)[C@@H]1CCCN1C(=O)[C@H](CCCN=C(N)N)NC(=O)[C@H](CC(C)C)NC(=O)[C@@H](CC(C)C)NC(=O)[C@H](Cc1ccc(O)cc1)NC(=O)[C@H](CO)NC(=O)[C@H](Cc1c[nH]c2ccccc12)NC(=O)[C@H](Cc1cnc[nH]1)NC(=O)[C@@H]1CCC(=O)N1
inactive: [1] | [4]

CCCC(=O)Nc1ncnc2c1ncn2[C@@H]1O[C@@H]2COP(=O)(O)O[C@H]2[C@H]1OC(=O)CCC
inactive: [1] | [4] | [5] | [3]

C=CC(=O)NC(C)C
inactive: [1] | [2] | [3]

CCCCOC(=O)C(=O)OCCCC
inactive: [1] | [2] | [4] | [5] | [3]

CC(CC(=O)O)CC(C)(C)C (stereo not given)
inactive: [1] | [2] | [5]

O=C(O[C@@H](C(=O)O)[C@@H](OC(=O)c1ccccc1)C(=O)O)c1ccccc1
inactive: [1] | [4] | [5]

C/C=C(/CC[C@@H](C)[C@H]1CC[C@H]2C3=CC[C@H]4[C@H](C)[C@@H](O)CC[C@]4(C)[C@H]3CC[C@]12C)C(C)C
inactive: [1] | [2] | [5]

CC(=O)OCC(=O)[C@@]1(O)CC[C@H]2[C@@H]3C[C@H](C)C4=CC(=O)C=C[C@]4(C)[C@H]3[C@@H](O)C[C@@]21C
inactive: [1] | [2] | [4] | [3]

CC(C)(CCl)c1ccccc1
inactive: [1] | [2] | [4] | [5] | [3]

Cc1c(O)cc2c(c1C)O[C@](C)(CCC[C@H](C)CCC[C@H](C)CCCC(C)C)CC2
inactive: [1] | [2] | [4] | [3]

CCC=C1OC(=O)c2ccccc21
inactive: [1] | [2] | [4] | [5] | [3]

FC(F)(F)c1ccccc1
inactive: [1] | [4] | [5] | [3]

CCOC(=O)[C@H](CCc1ccccc1)N[C@@H](C)C(=O)N1Cc2cc(OC)c(OC)cc2C[C@H]1C(=O)O
inactive: [1] | [2] | [5]

CC(C)Cc1ccc([C@H](C)C(=O)O)cc1
inactive: [1] | [2] | [5]

C=CCCCCCCCCCCC
inactive: [1] | [2] | [3]

CC(=O)OCC(=O)[C@@]1(O)[C@H](C)C[C@H]2[C@@H]3C[C@H](F)C4=CC(=O)C=C[C@]4(C)[C@H]3[C@@H](O)C[C@@]21C
inactive: [1] | [2] | [3]

NCC1CCC(C(=O)Oc2ccc(CCC(=O)O)cc2)CC1 (stereo not given)
inactive: [1] | [2] | [3]

COC(=O)[C@@H](N)Cc1ccc(O)c(O)c1
inactive: [1] | [4]

CN1C(C(=O)Nc2ccccn2)C(=O)c2sc(Cl)cc2S1(=O)=O (stereo not given)
inactive: [1] | [2] | [4] | [3]

C=CCSSCCC
inactive: [1] | [2]

CC(=O)Nc1ccc(S(=O)(=O)Nc2cc(C)on2)cc1
inactive: [1] | [4] | [5]

CCCCC(=O)O[C@]1(C(=O)CO)CC[C@H]2[C@@H]3CCC4=CC(=O)CC[C@]4(C)[C@H]3[C@@H](O)C[C@@]21C
inactive: [1] | [2] | [5] | [3]

CCCCCCCCCCCC[N+](C)(C)CCCS(=O)(=O)[O-]
inactive: [1] | [2] | [4] | [3]

CCC(=O)OC(OP(=O)(CCCCc1ccccc1)CC(=O)N1C[C@H](C2CCCCC2)C[C@H]1C(=O)O)C(C)C (stereo not given in full)
inactive: [1] | [2] | [5] | [3]

COC(=O)c1cc(C(=O)OC)cc(S(=O)(=O)O)c1
inactive: [1] | [4] | [5]

CC1CCCCN1CCCOC(=O)c1ccccc1 (stereo not given)
inactive: [1] | [2] | [5] | [3]

CC(=O)CC(=O)Nc1ccc(S(=O)(=O)O)cc1
inactive: [1] | [2] | [3]

CN1CCCC(CC2c3ccccc3Sc3ccccc32)C1 (stereo not given)
active: [6] 15.5 µM | [8] 8.56 µM
inactive: THRA (gene 7067) | THRB (gene 7068) [7] | THRB (gene 7068) [9] | [10]

CCCCC(CC)COC(=O)CC#N (stereo not given)
inactive: [11] | [12] | [13]

[O-][n+]1ccccc1SSc1cccc[n+]1[O-]
inactive: [2] | [4] | [5] | [3]
active: [14] 9.52 µM

COc1ccc(-c2cc(C(F)F)nn2-c2ccc(S(N)(=O)=O)cc2)cc1F
inactive: [14] | [2] | [3]

CN1CCN(C2=Nc3ccccc3Oc3ccc(Cl)cc32)CC1
inactive: [14] | [2] | [4] | [3]
